We go through seven compounds from PubChem BioAssay.

Values joined by “and” are separate entries in the source; they are usually repeats but may differ in a detail not shown here. Equal entries are not always repeated.

This assay in a line: probe aNOTCH3 binding on compound microarray – biochemical, small-molecule microarray, 635/667 nm fluorescence, primary screen (AID 1120).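 Note: probe is a biotin-tagged antibody raised against NOTCH3 rather than NOTCH3 protein; score merges spot fluorescence near 667 nm with spot signal to noise.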 Conditions: higher = more signal.
As to `C=CC[C@@H](O)c1ccc(O)c2ccccc12`, the composite z-score was 0.347 and 0.0296.
The result for `CCOC(=O)C[C@H]1[C@H](OC(=O)c2ccccc2-c2ccccc2)[C@@H](NC(=O)Cc2ccc(OC)cc2)c2cc(OCCCO)ccc2N1C(=O)c1ccc2ccccc2n1` reads -0.0347 and -0.0608; that for `CN1C(=O)C2CC=C([C@H]3Oc4ccccc4S(=O)(=O)N4CCC[C@@H]34)CC2C1=O` (some centres not stated), -0.182 and -0.173; that for `C[N+](C)(C)CCCCNC(=O)[C@H]1C[C@H]2C(=O)N[C@@H](CCCC[N+](C)(C)C)C(=O)N2[C@H]1c1ccc(O)cc1`, -0.0947 and 0.0311.
In the case of `C=CCN(Cc1ccccc1)C(=O)C1N(c2c(Cl)cccc2CO)C(=O)C2C(C(=O)O)C3C=CC21O3` (configuration not stated) it was -0.425 and -0.352; in that of `O=C1[C@H]2[C@H]3[C@H](O)[C@H](O)CC(=NOCc4ccccc4)[C@H]3CC[C@H]2C(=O)N1Cc1ccccc1`, -0.136.
For the compound `COC(=O)[C@@]1(Cc2ccc(F)cc2)[C@H]2c3cc(C(=O)N4CCCC4)n(Cc4c(CO)[nH]cc(C)c4=O)c3C[C@H]2CN1C(=O)c1ccccc1`, the composite z-score was 1.28 and 0.355.
